# Source: PubChem (Sanford-Burnham Center for Chemical Genomics)
# This is a sample that favours compounds with a hit; in the whole collection about 3.9% have one here.
# HIF-2a inh = blocks HIF-2a reporter activity; inhibition, % at 18.8 µM; 360,000 tested, 0.72% active; 786-0 RCC cells HIF-2a reporter, luciferase luminescence, overnight;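 active = inhibition of the luminescence signal of 40% or more relative to plate controls, in a single-dose primary screen at 18.75 µM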
# KKLEB tox = CF airway cell cytotoxicity counter-screen. KKLEB CF airway cells viability, ATPlite luminescence, overnight; active compounds read low; cells stimulated with P. aeruginosa culture filtrate. activity change (cytotoxicity), % at 5 µM. 360,000 tested, 0.36% active. AID 602141;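 active = corrected activity change at or below -50% at 5 µM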
# TWEAK-Fn14 inh = inhibitors of TWEAK-Fn14 interaction signaling | 360,000 tested, 2% active | TWEAK-stimulated Fn14 reporter cells, luciferase luminescence, 8 h | inhibition, % at 10 µM; in the data active = inhibition above about 50%
# CF NFkB inh = inhibitors of cystic fibrosis induced NF-kB; KKLEB NF-kB-GFP reporter, PAF-induced, GFP fluorescence overnight; inhibition, % at 5 µM; 360,000 tested, 0.86% active;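 active = at least 50% inhibition at 5 µM, scaled per plate between neutral and stimulator controls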;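 also: PAF is a Pseudomonas aeruginosa culture filtrate used as stimulus; plate controls were PAF-stimulated DMSO wells for no effect and unstimulated DMSO wells for full effect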
# TROY signal inh = inhibitors of TROY-dependent NF-kB signaling. inhibition, % at 10 µM. 360,000 tested, 0.98% active. Q293 LMP1-TROYcd NF-kB luciferase reporter, 4 h;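 active = compounds whose plate-normalised and pattern-corrected inhibition of the luciferase reporter signal at the single screening dose is 50% or more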
# Peg3 prom inh = Peg3 promoter activity inhibition; inhibition, % at 20 µM; AID 588405; 360,000 tested, 1.7% active; HeLa PEG-Prom luciferase reporter, luminescence, overnight;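 active = inhibition of at least 50% at 20 µM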
# Numbers without * were called inactive; . = no result shown.
SMILES,HIF-2a inh,KKLEB tox,TWEAK-Fn14 inh,CF NFkB inh,TROY signal inh,Peg3 prom inh
CCOC(=O)NCc1ccc(CNC(=O)OCC)cc1,10.8,7.5,73.4*,-5.2,.,10.8
Cn1c(NCCN2CCCC2)nc2cc(-c3ccccc3)sc2c1=O,-64.3,17.2,-33.6,-40.8,-62.0,-11.4
CCN=c1scc(-c2ccc(F)cc2)n1/N=C/c1ccccn1,-348.8,-25.4,24.2,-7.5,-20.7,-305.7
O=C(N/N=C/c1cc([N+](=O)[O-])ccc1O)c1ccc2c(c1)OCCO2,-62.6,-24.6,-2.4,31.4,6.5,15.7
CCCC(NCC(O)COc1ccc(-c2ccccc2)cc1)c1ccccc1 (configuration not stated),-14.9,-15.8,-8.8,10.8,21.6,78.8*
CC1Cc2cc(-c3csc(NC(=O)Cc4cccs4)n3)ccc2N1S(C)(=O)=O (configuration not stated),-22.3,10.3,100.8*,-10.2,75.5*,44.7
COc1ccccc1N1CCN(C(=O)CSc2ncnc3scc(-c4ccccc4)c23)CC1,12.1,-13.1,44.0,14.4,19.3,36.4
Cc1ccc(C)c(OCc2cc(C(=O)N3CC[C@@H]4CCCC[C@H]4C3)no2)c1,-182.6,0.7,-23.3,-22.6,-29.8,-164.0
COc1ccc2oc(C(=O)N3CCc4ccccc43)c(C)c2c1,-72.4,-54.8*,73.0*,-26.2,63.1*,-145.7
COCCN(Cc1ccccc1)C(=O)c1cc(-c2ccc(OC)c(OC)c2)nc2ccccc12,5.0,-1.9,-23.6,5.1,-4.6,51.5*
O=C(CC1C(=O)NCCN1C(=O)Nc1ccccc1)Nc1ccc2c(c1)OCCO2 (configuration not stated),8.2,-0.4,3.5,-9.6,3.0,22.5
CCN1C(=O)C(CC(=O)Nc2ccc(Br)cc2)N(CCCc2ccccc2)C1=S (configuration not stated),-4.6,-2.9,21.1,0.6,30.6,57.6*
COc1ccc(OCC(=O)Nn2c(-c3ccc(OC)cc3)nc3ccccc3c2=O)cc1,15.0,6.5,4.0,11.1,-26.6,13.7
COc1ccc(C(=O)Nc2nnc(SCC(=O)NC3CC3)s2)cc1,-35.5,-2.3,53.7*,9.2,7.0,-42.1
Cn1ccnc1Sc1ccccc1[N+](=O)[O-],12.0,-5.7,8.8,15.1,24.2,11.2
O=C(NCCS(=O)(=O)NCc1cccnc1)c1ccccc1,10.8,9.3,-10.4,16.0,-14.3,-3.0
O=C1Nc2ccc(Cl)cc2C(C#CC2CC2)(C(F)(F)F)O1 (configuration not stated),23.4,-3.3,-13.5,-16.2,8.8,25.9
CC(C)CCNC(=O)C1CCN(C(=O)N(C)C)CC1,20.8,-12.6,13.1,5.9,-0.9,-5.7
N=c1n(CCO)c2ccccc2n1Cc1ccccc1Cl,11.4,-12.1,-6.7,6.9,-15.9,12.9
Cc1ccc(Cl)cc1-n1ncc2c(NNC(=O)c3ccco3)ncnc21,5.9,6.0,62.7*,-11.4,-1.9,-0.3
CCc1nnc(NC(=O)CN2CCN(Cc3cccc(F)c3)CC2)s1,-1.1,8.8,52.8*,9.3,-11.1,-12.5
O=C(c1ccco1)N1CCN(C(=O)C2CCCc3c2[nH]c2ccc(Cl)cc32)CC1 (configuration not stated),-9.4,5.3,65.9*,-23.2,.,23.8
O=C(CN1C(=O)NC2(CCOc3ccccc32)C1=O)c1cccs1 (configuration not stated),12.7,-9.6,26.2,6.8,-17.4,-7.4
CCOc1cc(CNc2ccc3c(c2)OCCO3)cc(Br)c1OCC,34.6,-23.5,80.7*,28.6,77.3*,47.1
COc1ccccc1N(Cc1ccccc1)S(=O)(=O)c1cccc(C(=O)NC2CC(C)(C)NC(C)(C)C2)c1,4.7,-17.6,-1.9,14.6,11.2,87.4*
SMILES,HIF-2a inh,KKLEB tox,TWEAK-Fn14 inh,CF NFkB inh,TROY signal inh,Peg3 prom inh
CC(C)Oc1ccc(C(CCNCc2ccc(O)cc2)c2ccccc2)cc1 (configuration not stated),6.4,-9.9,-14.3,0.6,-15.1,106.1*
O=C1C=CC(=O)N1c1ccc(O)cc1,-1.2,0.8,-15.3,11.6,-8.0,109.8*
Cc1ccc(-c2nnc3n2N=C(c2ccc(Br)cc2)CS3)cc1,-4.9,-7.9,0.8,-1.2,2.8,18.2
COc1cccc(OCC(O)CN2CCC(CN3C(=O)c4cccc5cccc(c45)C3=O)CC2)c1 (configuration not stated),15.3,-3.5,-44.2,6.6,20.6,19.2
O=S(=O)(c1ccc(Br)cc1)N1CCN(c2cc(-c3ccccc3)nc3ncnn23)CC1,-17.3,1.7,24.6,-4.7,-10.1,5.9
CCc1ccc(OCC(O)CN2CCC(CN3C(=O)c4cccc5cccc(c45)C3=O)CC2)cc1 (configuration not stated),27.1,-28.5,-48.6,22.7,8.3,108.6*
NC(=O)CSc1nc(-c2ccccc2)nc2ccccc12,-2.5,-4.4,15.8,-41.3,-10.4,6.7
Cc1ccc(NC2=C(N3CCCCC3)C(=O)c3ccccc3C2=O)cc1,-153.6,-1.8,64.1*,-2.1,26.9,3.5
COc1ccc2ccccc2c1-c1sc(Nc2ccccc2)n[n+]1-c1ccc(F)cc1,-5.9,-13.9,-47.0,17.4,23.9,86.5*
Cn1c(NCCN2CCCC2)nc2cc(-c3cccc(C(F)(F)F)c3)sc2c1=O,-75.6,2.3,-34.7,-0.5,-62.0,58.1*
CN1CCN(C(=O)c2ccccc2NC(=O)c2ccccc2)CC1,10.5,5.1,-1.7,-6.2,5.4,2.2
CCCCCc1cc(=O)oc2c(C(CCN3CCCCC3)c3ccc4c(c3)OCO4)c(OC)cc(OC)c12 (configuration not stated),12.9,-11.3,-20.6,13.3,11.5,96.4*
COc1ccc(S(=O)(=O)N(C)C[C@H]2Oc3c(NC(=O)NC(C)C)cccc3C(=O)N([C@H](C)CO)C[C@@H]2C)cc1,2.6,2.8,3.6,5.9,-8.7,4.0
C/C(=N\NC(=O)C(=O)Nc1ccc(C)cc1)c1ccncc1,10.7,22.4,7.3,-3.7,1.1,-6.2
CCC(=O)Nc1cc(ON=C(C)C)cc([N+](=O)[O-])c1,17.4,-7.4,4.2,8.7,-3.3,15.3
COc1ccc([C@@H]2[C@@H]3C(=O)N(C(C)(C)C)C(=O)[C@@H]3[C@]3(C)C(=O)N(c4cccc(Br)c4)C(=O)N23)cc1,9.6,-9.7,11.3,15.8,-5.6,-14.7
COCC(C)NC(=O)CCS(=O)(=O)c1nc(-c2ccc(OC)cc2)cc(C(F)(F)F)n1 (configuration not stated),93.6*,-75.6*,85.7*,86.2*,46.3,109.9*
COc1cc(C2C3=C(COC3=O)Oc3cc4c(cc32)OCO4)cc(OC)c1OC(C)=O (configuration not stated),13.8,-34.1,-18.8,66.7*,12.1,-36.8
O=C1Nc2cc(C(=O)NCCN3CCCCCC3)ccc2S/C1=C\c1ccccc1,3.6,-4.0,3.3,19.0,-17.2,94.4*
CCS(=O)(=O)Nc1cccc(C2=NN(S(=O)(=O)c3ccccc3)C(c3cccs3)C2)c1 (configuration not stated),11.4,0.0,-1.4,-9.7,-9.5,24.3
COC(=O)[C@@]1(Cc2ccccc2)[C@H]2C(=O)N(Cc3ccccc3)C(=O)[C@H]2[C@H]2CN=C(SCc3ccc(C#N)cc3)N21,7.9,14.2,19.1,5.9,1.3,9.7
